Structures are written as SMILES. Screen size: about 48,000 compounds; about 13,000 (27%) showed an effect of 50% or more. The list shows a part of the results.

The assay deals with Wolbachia pipientis. Kind of assay: Anti-Wolbachia Cell-Based Screen. The class given is functional. The following applies: 5 µM. The arrangement: scale not given: in the data most compounds retested in dose-response had high values.
`COCCN(C(=O)c1ccoc1C)c1ccc(C#N)cc1`: the “Percent Effect” value is on record as -4.794%.
Under `CNC(=O)CCN1CCCCCC1c1ccc(C)o1` (configuration not stated) stands -114%; under `OCCNC1CCc2cc3c(cc21)OCCO3` (configuration not stated), -2.778%.
Regarding `Cc1nc(-c2c(C)noc2C)cc(C2CCN(CC(=O)N(C)C)CC2)n1`, the “Percent Effect” value was determined as 77.89%.
With `Cc1ccc(C(=O)N2CCC3(CC2)NC(=O)CC3c2ccccc2)cn1.O=C(O)C(F)(F)F` (configuration not stated), the “Percent Effect” value is 15.96%.
For the compound `CCc1ncc(C(=O)N2CCOCC2CC(=O)c2ccccc2)s1` (configuration not stated), the “Percent Effect” value stood at -7.731%.
Consider `Cc1cnn(CC2CCCN2Cc2nccn2CC(F)(F)F)c1` (configuration not stated), for which the “Percent Effect” value stood at 129.3%.
For `O=C1N(CCCc2ccccc2)CCCC12CCN(C(CO)CO)C2` (configuration not stated), the “Percent Effect” value was 4.777%.
As for `CC(C)(C)CN(CCC#N)C(=O)Cc1ccc(-n2cnnn2)cc1`, the “Percent Effect” value was -11.58%.
Turning to `Cc1cnccc1CN(C)C(=O)c1ccc(Cn2cnnn2)cc1`, the “Percent Effect” value is -17.07%.
As for `CCOc1ccc2nc(NC(=O)c3c(C(=O)O)cnn3C)sc2c1`, the “Percent Effect” value was -2.899%.
`O=C(O)c1ccnc(-c2ccnc(NCCc3cscn3)n2)c1`: the “Percent Effect” value is reported as 6.299%.
Turning to `O=C(c1ccoc1)N1CCc2ncc(Cn3cccn3)n2CC1`, the “Percent Effect” value amounted to 85.84%.
Under `Cc1ncsc1CCN(C)C(=O)CN1CCCCC1=O` stands 17.08%; under `CC1(COc2ccccc2)NCCc2[nH]cnc21` (configuration not stated), 7.349%; under `Cc1nnc(C[C@@H]2COC[C@H]3CN(C(=O)C4=CCCC4)C[C@@H]23)o1`, -9.93%.
As to `C=C(C)COc1cccc(CNC(COC)c2ccnn2C)c1` (configuration not stated), the “Percent Effect” value stood at 4.309%.
With `CN(C)C(=O)CN1CCN(c2ccnc3c(F)ccc(F)c23)CC1`, the “Percent Effect” value is 6.891%.
Take `Cc1n[nH]c(SCC(=O)NC(c2ccccn2)C(C)C)n1` (configuration not stated): the “Percent Effect” value is listed as 0.231%.
On to `O=C(NCCn1cccn1)Nc1cc(C(=O)N2CCOCC2)ccc1Cl`, for which the “Percent Effect” value is listed as -1.545%.
For `CC1c2ccc(F)cc2CCN1C(=O)c1[nH]c(=O)[nH]c(=O)c1N` (configuration not stated), the “Percent Effect” value is on record as 98.7%.
Consider `Cc1ccc(CC(=O)N2CC[C@@H]3NC(=O)CC[C@@H]32)cc1`, for which the “Percent Effect” value is -5.727%.
In the case of `Cn1ccnc1CC1CCCN(C(=O)Nc2cccn(C)c2=O)C1` (configuration not stated) it was -3.094%; in that of `COCCN1CCC(Cc2cnc(-c3ccccc3C(=O)O)cn2)CC1`, 103.8%.
Under `COC(=O)CC(NC(=O)c1cccc(N2CCCC2=O)c1)c1cccs1` (configuration not stated) stands 6.294%; under `CN(C)CC(=O)N1CCC2(CC1)CN(Cc1cccnc1)C(=O)CO2`, 109.2%.
Consider `c1ccc(-c2nc(CN3CCCC(Cn4cncn4)C3)no2)cc1` (configuration not stated), for which the “Percent Effect” value was -1.614%.
Consider `Cc1nonc1C1CCCN1CCC(=O)N1CCc2ccccc2C1` (configuration not stated), for which the “Percent Effect” value is on record as 3.529%.
Regarding `CCc1cnc(N2CCC3(CC2)CCN(c2cnn(C)c2)C3=O)nc1`, the “Percent Effect” value is -11.71%.
As for `Cc1c(Br)cc2c(c1C)OCC(N(C)C)C2=O` (configuration not stated), the “Percent Effect” value was 95.66%.
In the case of `O=c1[nH]c2c(c(=O)n1C1CCCCC1)CCC2NCCc1ccccc1` (configuration not stated), the “Percent Effect” value amounted to 24.49%.
Under `CC(C)Cc1nc(NC(=O)c2cc(-c3cccnc3)n[nH]2)n[nH]1` stands 127.5%; under `CC(C)c1ccc(N2CCc3onc(-c4ccc(F)c(F)c4)c3C2)nn1`, 26%; under `CCCc1ccc(C(=O)N2CCc3c(nc(N(C)C)[nH]c3=O)C2)cc1`, 0.7341%.
Under `NC(=O)NC(=O)CCSCc1coc(-c2ccc(F)cc2)n1` stands 75.11%; under `CCn1nc(C)cc1C(=O)NCc1cccnc1N(C)C`, -6.394%.
As to `CN(C)C(=O)C(C)(C)c1ccc2c(c1)OCCO2`, the “Percent Effect” value is reported as -10.01%.
Consider `CN(Cc1ccco1)C(=O)[C@H]1CSCN1C(=O)OC(C)(C)C`, for which the “Percent Effect” value turned out to be 12.78%.
As to `O=C(O)C(F)(F)F.O=C(c1cscn1)N1CC[C@@H]2[C@@H]1CCN2C1CCOC1` (some centres not stated), the “Percent Effect” value came to 99.27%.
Regarding `O=C(C1CC1)N1CCC(O)(CN2CCN(c3ccccc3)CC2)C1` (configuration not stated), the “Percent Effect” value was found to be 101.1%.
As to `Cc1cc(C)n2ncc(CN3CCC(Cn4cc(CO)nn4)CC3)c2n1`, the “Percent Effect” value is 8.529%.
As to `O=C(CCn1ccc2ccc(F)cc21)/N=c1\[nH]nc(C2CCCO2)s1` (configuration not stated), the “Percent Effect” value is reported as 105.1%.
Consider `N#CCC(=O)NCc1nnc2n1CCN(Cc1cccs1)C2`, for which the “Percent Effect” value amounted to 6.584%.
Turning to `CC(C)(O)c1cc(CC2(NCC3CCCCC3)COC2)no1`, the “Percent Effect” value is -2.979%.
Regarding `CN(C)C(=O)N1CCC2(CC(=O)N(c3ccc4c(c3)OCO4)C2)C1` (configuration not stated), the “Percent Effect” value is given as 3.437%.
Consider `CCN(CC)CC(=O)NCc1cccnc1-n1cnc2ccccc21`, for which the “Percent Effect” value is -2.03%.
Turning to `Cc1nc(-c2noc3ccc(C(=O)NCCN4CCOCC4)cc23)co1`, the “Percent Effect” value is reported as -13.78%.
Under `Cc1nc2cc(=O)[nH]n2c(C)c1CC(=O)NC(C)C` stands 6.511%.
Turning to `Cc1nnc([C@@]23CCO[C@@H]2CCN(S(=O)(=O)c2cccnc2)C3)o1`, the “Percent Effect” value was found to be 88.28%.
In the case of `CCn1c(C)nnc1CN(C)C1CCN(Cc2ccon2)C1` (configuration not stated) it was 7.959%.
On to `CCS(=O)(=O)N1Cc2c(Cn3ccnc3)nn(C)c2C1`, for which the “Percent Effect” value is reported as -18.78%.
On to `Cc1nonc1NC(=O)c1ccc(F)c(COCC2CC2)c1`, for which the “Percent Effect” value is -55.79%.
In the case of `O=C(NCc1cnc2n1CCN(CC1CC1)C2)C1CC1.O=C(O)C(F)(F)F` it was 80.69%; in that of `CCS(=O)(=O)NCCNC(=O)N(Cc1ccc(C)o1)C(C)C`, -16.03%; in that of `Cc1cncc(C2CCN(Cc3cccn3C)CC2)n1`, 121.9%.
With `CCN(Cc1ccncc1)C(=O)c1cn(CCCc2ccccc2)nn1`, the “Percent Effect” value is on record as -1.571%.
Turning to `Cc1n[nH]c(C)c1CCCN(C)Cc1c[nH]nc1-c1ccc(F)cc1`, the “Percent Effect” value worked out at -0.8434%.
As to `Cn1nc(CC(C)(C)C)cc1NC(=O)c1ccc2[nH]nnc2c1`, the “Percent Effect” value is -11.38%.
In the case of `COc1ccc(N2CCN(C(=O)COc3nccc(C)n3)CC2)cc1`, the “Percent Effect” value is given as 79.4%.
`CCC(=O)N1CCN(c2cc(-n3cnc(C)c3C)nc(C)n2)CC1`: the “Percent Effect” value was -0.8212%.
`OC[C@H]1CCCN1c1nccc(-c2c[nH]nc2C2CCCCC2)n1`: the “Percent Effect” value came to 103.3%.
Take `Cc1ccc(F)cc1-n1c(CN(C)S(C)(=O)=O)n[nH]c1=O`: the “Percent Effect” value turned out to be 117.3%.

The record behind these values is ChEMBL document CHEMBL3988442, “University of Dundee, Small-Polar-MMV Screening Library” (2021).
